Test results taken from PubChem BioAssay (EPA / NIEHS).
Activity calls are given as the source filed them. The calls were made as follows: active = hit-call score of the fitted dose curve at least 0.9, where 1 is the maximum; inactive = score below 0.9.

Target: Heat shock factor protein 1 (Homo sapiens) (UniProt Q00613)
Assay: ATG_HSE_CIS: Attagene CIS-FACTORIAL HepG2 Assay for human Heat Shock Transcription Factor 1 (HSE) (AID 2282953)
Settings: HepG2 HSE cis-reporter, Attagene RNA transcription; actives raise or lower the signal
Outline: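 HepG2 cells transfected with cis-promoter reporter units sensing endogenous transcription factor activity; reporter mRNA quantified 24 h post-dose by RT-PCR and capillary electrophoresis of 6-FAM-labelled products. Bidirectional fitting against DMSO.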

Sequence of Heat shock factor protein 1 (Homo sapiens) (Q00613 whole entry, looked up): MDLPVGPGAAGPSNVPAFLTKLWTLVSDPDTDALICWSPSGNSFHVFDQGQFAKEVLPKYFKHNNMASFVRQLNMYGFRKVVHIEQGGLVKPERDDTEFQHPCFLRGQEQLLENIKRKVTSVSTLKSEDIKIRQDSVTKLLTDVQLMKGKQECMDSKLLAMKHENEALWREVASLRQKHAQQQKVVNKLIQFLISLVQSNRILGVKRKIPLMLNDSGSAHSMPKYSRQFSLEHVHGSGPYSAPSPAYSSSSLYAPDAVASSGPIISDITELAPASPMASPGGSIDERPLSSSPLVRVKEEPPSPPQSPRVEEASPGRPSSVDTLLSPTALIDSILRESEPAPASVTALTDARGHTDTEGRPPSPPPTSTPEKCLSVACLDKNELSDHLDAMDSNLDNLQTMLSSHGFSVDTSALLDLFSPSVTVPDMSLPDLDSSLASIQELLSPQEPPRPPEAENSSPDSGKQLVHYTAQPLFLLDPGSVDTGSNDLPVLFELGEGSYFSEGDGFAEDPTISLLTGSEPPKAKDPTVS

SMILES | outcome
CC(C)C[C@H]1C(=O)N2CCC[C@H]2[C@]2(O)O[C@](NC(=O)[C@@H]3C=C4c5cccc6[nH]c(Br)c(c56)C[C@H]4N(C)C3)(C(C)C)C(=O)N12 | inactive
CCOc1ccccc1OCC | inactive
C=CC(C)(CCC=C(C)C)OC=O (centres undefined) | inactive
O=C(O)c1ccc(C(=O)O)cc1 | inactive
O=C(O)CCCCC1CCSS1 (centres undefined) | inactive
O=C1CCCCCCCCCCCCCCO1 | inactive
C=C(C)C(=O)O | inactive
Cc1ccc(C(=O)O)o1 | inactive
O=S(=O)(O)c1cccc2c(S(=O)(=O)O)cccc12 | inactive
CCC/C=C/C=O | inactive
Nc1ccc(S(N)(=O)=O)cc1 | inactive
O=C(Cl)c1cccc(C(=O)Cl)c1 | inactive
CCN(CC)c1ccc(C(=C2C=CC(=[N+](CC)CC)C=C2)c2ccc(S(=O)(=O)O)cc2S(=O)(=O)[O-])cc1 | inactive
O=c1cc(-c2ccccc2)oc2cc(O)cc(O)c12 | inactive
NC(N)=NC(=O)c1nc(Cl)c(N)nc1N | inactive
O=C(O)c1cccc([N+](=O)[O-])c1 | inactive
CC1=CCC(O)(C(C)C)CC1 (centres undefined) | inactive
O=C(O)CN(CCN(CC(=O)O)CC(=O)O)CCN(CC(=O)O)CC(=O)O | inactive
CC1CC(OC(=O)c2ccccc2O)CC(C)(C)C1 (centres undefined) | inactive
CC(C)CCCCCCCOC(=O)c1ccc(C(=O)OCCCCCCCC(C)C)c(C(=O)OCCCCCCCC(C)C)c1 | inactive
COc1cc(C=O)ccc1OC(=O)C(C)C | inactive
CCc1ccc(C=O)cc1 | inactive
Cc1ccccc1C=O | inactive
CCC(C)CCCC(C)(C)O (centres undefined) | inactive
Cc1ccc(O)c(C(C)(C)C)c1 | inactive
CCCCCCOC(=O)CCCCC | inactive

Tested on: not listed separately
Assay: ATG_MRE_CIS: Attagene CIS-FACTORIAL HepG2 Assay for human Metal Responsive Element (MRE) (AID 2282954)
Settings: HepG2 MRE cis-reporter transcription, Attagene multiplex; actives raise or lower the signal
Outline: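 Measured here is mRNA induction from an MRE cis-element reporter in HepG2 after 24 h, quantified by fluorescence of labelled RT-PCR products on capillary electrophoresis; gain- and loss-of-signal fits use DMSO as baseline.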

SMILES | AC50 | outcome
CC(C)C[C@H]1C(=O)N2CCC[C@H]2[C@]2(O)O[C@](NC(=O)[C@@H]3C=C4c5cccc6[nH]c(Br)c(c56)C[C@H]4N(C)C3)(C(C)C)C(=O)N12 | 2.16 µM (active) | –
C=CC(C)(CCC=C(C)C)OC=O (centres undefined) | – | inactive
NC(=O)Nc1ccc(Cl)cc1 | – | inactive
O=C(O)c1ccc(C(=O)O)cc1 | – | inactive
O=C(O)CCCCC1CCSS1 (centres undefined) | – | inactive
O=C1CCCCCCCCCCCCCCO1 | – | inactive
Cc1ccc(C(=O)O)o1 | – | inactive
CC(C)(C)NC(N)=O | – | inactive
O=S(=O)(O)c1cccc2c(S(=O)(=O)O)cccc12 | – | inactive
CCC/C=C/C=O | – | inactive
Nc1ccc(S(N)(=O)=O)cc1 | – | inactive
O=C(Cl)c1cccc(C(=O)Cl)c1 | – | inactive
CCN(CC)c1ccc(C(=C2C=CC(=[N+](CC)CC)C=C2)c2ccc(S(=O)(=O)O)cc2S(=O)(=O)[O-])cc1 | – | inactive
O=c1cc(-c2ccccc2)oc2cc(O)cc(O)c12 | – | inactive
CCCc1ccccc1O | – | inactive
C=CC[N+](C)(C)CC=C | – | inactive
O=C(O)c1cccc([N+](=O)[O-])c1 | – | inactive

SMILES | AC50 | outcome
CC1=CCC(O)(C(C)C)CC1 (centres undefined) | – | inactive
CN(C)c1ccc(O)c2c1C[C@H]1C[C@H]3[C@H](N(C)C)C(=O)C(C(N)=O)=C(O)[C@@]3(O)C(=O)C1=C2O | – | inactive
O=C(O)CN(CCN(CC(=O)O)CC(=O)O)CCN(CC(=O)O)CC(=O)O | – | inactive
O=C=NC1CCC(CC2CCC(N=C=O)CC2)CC1 (centres undefined) | – | inactive
CC1CC(OC(=O)c2ccccc2O)CC(C)(C)C1 (centres undefined) | – | inactive
CC(C)CCCCCCCOC(=O)c1ccc(C(=O)OCCCCCCCC(C)C)c(C(=O)OCCCCCCCC(C)C)c1 | – | inactive
CCCCCCCCCC=O | – | inactive
CN(C)C(=N)N=C(N)N | – | inactive
C[C@H]1C[C@@H]2[C@H]([C@@H](O)C[C@@]3(C)[C@H]2CC[C@]3(O)C(=O)CO)[C@@]2(C)C=CC(=O)C=C12 | – | inactive
Cc1cccc(Nc2ccccc2C(=O)O)c1C | 76.9 µM (active) | –
COc1cc(C=O)ccc1OC(=O)C(C)C | – | inactive
CCc1ccc(C=O)cc1 | – | inactive
Cc1ccccc1C=O | – | inactive
CCC(C)CCCC(C)(C)O (centres undefined) | – | inactive
[Ca+2] | – | inactive
CCCCCCOC(=O)CCCCC | – | inactive
